# From PubChem BioAssay
# Only a selection was taken, and hits are over-represented in it overall.
# PTHR1 ag: qHTS for PTHR1 Agonists: Primary Screen; Parathyroid hormone/parathyroid hormone-related peptide receptor (Homo sapiens), Q03431; HEK293 GP2 PTHR1 cells, GloSensor cAMP luminescence, 1 h; Potency, µM (highest dose often 115 µM), for inactives: at the top dose activation, most hits filed as activators; 410,000 compounds, 0.075% hits; AID 743266, 2014; further: potency means the concentration at half of the fitted maximal effect; nearly all actives have a fitted effect of over 55% in size
#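 HEK-293-derived GP2 cells expressing PTHR1 and a GloSensor cAMP reporter, 3,000/well, plated overnight, given luciferin plus IBMX (each 0.5 mM as added) for 1 h at 37 °C, then compound for 1 h at 37 °C. Luminescence was read after 15 min at room temperature.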
# RXFP1 agonist: qHTS Assay for Agonists of the Relaxin Receptor RXFP1; HEK293T-RXFP1 cAMP TR-FRET, 30 min; response scale: percent of porcine relaxin response, buffer zero; 370,000 compounds, 0.3% hits; AID 2676, 2010; Potency, µM (highest dose often 57.5 µM), inactives show top-dose activation, hits mostly activators; further: potency means the concentration at half of the fitted maximal effect; on the % scale 0 is the no-effect control and ±100 the full control effect; nearly all actives have a fitted effect of over 60% in size
#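 HEK293T cells stably expressing RXFP1 were pretreated with the PDE4 inhibitor Ro 20174, exposed to compounds for 30 min at 37C, lysed, and cAMP was read by TR-FRET. Data normalized to buffer (basal) and 29 nM porcine relaxin (100%).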
# RXFP1 antag: qHTS Assay for Antagonists of the Relaxin Receptor RXFP1; Relaxin receptor 1 (Homo sapiens), Q9HBX9; HEK293-RXFP1, relaxin-stimulated cAMP HTRF, 30 min; hits give low values; activity change, negative = inhibition, % at 57.5 µM; 350,000 compounds, 0.59% hits;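 active means activity change of -60% or lower, but not beyond a set lower limit; inconclusive means change between -60% and -40%, or beyond the set limit; inactive means change above -40%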; further: on the % scale 0 is the no-effect control and ±100 the full control effect
# NPSR antag: qHTS Assay for Antagonists of the Neuropeptide S Receptor: cAMP Signal Transduction; 220,000 compounds, 1% hits; Potency, µM (doses to about 38.3 µM), for the others: at the top dose activity change, negative = inhibition, most hits filed as inhibitors; CHO-NPSR cells, cAMP TR-FRET, antagonist mode; Q6W5P4; further: potency means the concentration at half of the fitted maximal effect; on the % scale 0 is the no-effect control and ±100 the full control effect; nearly all actives have a fitted effect of over 50% in size
# TCR act: Activators of T cell receptors: qHTS campaign | Potency, µM (doses to about 9.22 µM), for the others: at the top dose activation of IL-2 secretion, hits mostly activators | 330,000 tested, under 10 active | primary human leukocytes, anti-CD3, IL-2 HTRF, 48 h | AID 504894, 2011; further: % of control where 0% means no effect
#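 Primary human leukocytes incubated 48 hr with anti-CD3 beads plus compound, without co-stimulation. Secreted IL-2 measured by HTRF (europium cryptate/d2 anti-IL-2 pair, 320 nm excitation, 665 nm emission).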
# TSHR antagonist: Antagonists of the Thyroid Stimulating Hormone Receptor: HTS campaign; Thyrotropin receptor (Homo sapiens), P16473; 330,000 compounds, 0.2% hits; activity change, negative = inhibition, % at 11.5 µM; TSHR-expressing cells, TSH-stimulated cAMP HTRF, 2 h; hits give low values;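 active means activity change below a set negative limit, meaning inhibition stronger than a set level, cut at about -70% in these data; inconclusive means activity change between two set negative limits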; further: on the % scale 0 is the no-effect control and ±100 the full control effect
# Target sequence (P16473 whole entry, looked up): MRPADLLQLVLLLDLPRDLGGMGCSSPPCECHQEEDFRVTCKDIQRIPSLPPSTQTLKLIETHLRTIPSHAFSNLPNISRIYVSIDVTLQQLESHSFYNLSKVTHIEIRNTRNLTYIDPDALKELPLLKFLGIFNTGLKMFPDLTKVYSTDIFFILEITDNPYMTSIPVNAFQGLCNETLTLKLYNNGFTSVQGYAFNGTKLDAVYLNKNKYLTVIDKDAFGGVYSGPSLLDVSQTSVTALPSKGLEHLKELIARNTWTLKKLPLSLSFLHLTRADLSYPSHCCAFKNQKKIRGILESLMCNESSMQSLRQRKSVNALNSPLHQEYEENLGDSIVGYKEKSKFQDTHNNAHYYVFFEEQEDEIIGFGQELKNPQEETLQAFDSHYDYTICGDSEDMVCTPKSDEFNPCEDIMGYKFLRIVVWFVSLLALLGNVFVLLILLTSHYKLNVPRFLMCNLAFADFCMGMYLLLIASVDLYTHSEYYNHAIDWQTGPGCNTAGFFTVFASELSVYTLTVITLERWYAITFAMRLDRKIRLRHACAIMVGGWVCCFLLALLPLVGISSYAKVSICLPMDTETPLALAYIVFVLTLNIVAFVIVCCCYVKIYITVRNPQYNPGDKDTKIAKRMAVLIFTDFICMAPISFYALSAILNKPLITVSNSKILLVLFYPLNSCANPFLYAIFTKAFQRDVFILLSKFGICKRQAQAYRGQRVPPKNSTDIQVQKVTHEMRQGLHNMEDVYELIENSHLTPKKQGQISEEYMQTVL
#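 TSHR-expressing cells were treated with compounds, then stimulated with TSH at EC80 (4nM final) for 2 hours at 37 deg C. Cellular cAMP was measured by HTRF competition between lysate cAMP and cAMP-d2 for a cryptate-labelled anti-cAMP antibody.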
# Active calls of the source: *; i = inactive; ? = inconclusive; · = no result given; [ ] = dose if it differs, or a comment. Unless noted, the call rests on the fitted dose curve; in most records, active means well fitted curve in the direction sought with a large enough effect; inconclusive means small, poorly fitted or top-dose-only effect, or another doubt; inactive means no such curve, though single readings can be large; an effect the other way counts as inactive or inconclusive.
SMILES,PTHR1 ag,RXFP1 agonist,RXFP1 antag,NPSR antag,TCR act,TSHR antagonist
O=C1c2[nH]nc(-c3ccccc3O)c2C(c2cccc(O)c2)N1Cc1ccco1 (centres undefined),i,1%,-20,-10%[46.1 µM],-4%,9
CN(C)CCNc1oc(/C=C/c2ccccc2)nc1C#N,i,15%,9,10µM*,-3%[46.1 µM],-5
Cc1ccccc1Nc1n[nH]c(=S)s1,i,·,-1,·,·,·
On1onc2c3cc(-c4ccccc4)nc3ccc21,-27%,1%,-33,13µM*,3%,-25
COc1ccc(C2C=C(c3cccc(OC)c3)Nc3c(C(=O)Nc4ccccc4)cnn32)cc1 (centres undefined),i,1%,0,·,·,·
CC1(c2ccccc2)CC(C)(C)N(C(N)=O)c2ccccc21 (centres undefined),-8%,-2%,-7,·,·,68
Cc1ccc(C)c(S(=O)(=O)N2CCCOC2CNC(=O)C(=O)NCCC2=CCCCC2)c1 (centres undefined),-32%,3%,-3,-13%,-3%[46.1 µM],?
COc1cccc(C2C(C(=O)c3ccc(C)o3)=C(O)C(=O)N2c2cc(C)on2)c1 (centres undefined),-5%,?,-9,·,-4%,4
N[C@H]1CN(c2c(F)cc3c(=O)c(C(=O)O)cn(C4C[C@@H]4F)c3c2Cl)CC12CC2 (some centres undefined),·,·,-17,·,·,·
CN1C(=O)/C(=C\C(=O)c2cccs2)c2ccccc21,-26%,2%,-98*,-28%,-4%,-7
Cn1nnnc1SCC(=O)N1c2ccccc2Sc2ccccc21,-3%,-1%,2,-10%[46.1 µM],2%,-24
COc1ccc(OC)c(CNC(=O)CN2CC(C)Sc3ccccc32)c1 (centres undefined),i,2%,·,·,·,·
Cc1ccc(C)c(N2CCN(S(=O)(=O)c3ccc(-c4coc(C)n4)cc3)CC2)c1,i,1%,·,·,·,·
Cc1ccc(S(=O)(=O)Nc2ccccc2/C=N/c2nc3ccccc3n2C(C)C)cc1,-7%,0%,-64*,-25%,-5%[46.1 µM],-10
COc1ccc(Oc2c(Cl)cnn(-c3ccc(Cl)c(Cl)c3)c2=O)cc1,-6%,3%,-20,10µM*,9%,-13
CC1(C)OC(=O)Nc2ccc(Br)cc21,·,·,10,·,·,·
CCCOc1ccc(C2C(=O)N(C3CCC(C)CC3)CC(=O)N2CCc2ccccc2)cc1OC (centres undefined),-24%,3%,14,·,·,·
O=C(CSc1ncc2c(n1)-c1ccc(Cl)cc1N(Cc1ccccc1)S2(=O)=O)Nc1ccc(F)c(F)c1,-13%,12%,-7,·,·,·
CS(=O)(=O)c1ccccc1-c1nnc(NC(=O)c2cccc(N3C(=O)CCC3=O)c2)o1,-8%,0%,-76*,·,-5%,0
O=S(=O)(c1ccccc1)c1nc(-c2ccco2)oc1N1CCOCC1,-6%[57.5 µM],0%,3,-13%[46.1 µM],3%,-3
Cc1cc(C)cc(OCC(=O)N(Cc2cccs2)c2ccc(Cl)cc2)c1,i,0%,·,·,·,·
CC(NC(=O)Cn1ncc(Cl)c(Cl)c1=O)C12CC3CC(CC(C3)C1)C2 (centres undefined),-22%,0%,-100*,10µM*,8%[46.1 µM],-100*
CCc1ccc(NC(=O)CSc2nc(-c3ccccc3)c(C#N)c(=O)[nH]2)cc1,21%,25µM*,5,·,·,·
O=[N+]([O-])c1c(NCCCO)cc(Sc2nc3ccccc3s2)c2nonc12,0%,-1%,-73*,?,0%,-94*
CCOCCCNC(=O)c1ccc(-n2c(=S)[nH]c3ccccc3c2=O)cc1,i,-1%,-90*,-8%,3%,0
O=C(COC(=O)/C=C/c1ccc([N+](=O)[O-])cc1)Nc1ccc2[nH]c(=O)[nH]c2c1,i,0%,-69*,·,6%,2
